Results taken from the supplement of paper PMC7057948, “A genome-wide approach for identification and characterisation of metabolite-inducible systems” (Nature Communications, 2020).

system: PcaQ/P_H16_RS30145 3,4-dihydroxybenzoate biosensor (pEH161); experiment: relative induction of RFP reporter vs primary effector; higher = stronger activation; conditions: inducer concentration 5 mM; 6 h; Cupriavidus necator H16; minimal medium + 0.4% gluconate
Experimental: (§1)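 Orthogonality screen of 21 primary inducers against 21 transcription factor/inducible promoter–mRFP biosensors in C. necator H16 in minimal medium, robotic 96-well format, 5 mM inducer, 30 °C. OD-normalised RFP fluorescence was read 6 h later and expressed as relative induction (%) = 100 × (FL compound − FL uninduced)/(FL primary inducer − FL uninduced); mean of n=4. Cognate pairs (100% by definition) omitted.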

Row | SMILES | relative induction of RFP reporter [%]
1 | O=C(O)c1ccccc1 | 0.00574
2 | NCCC(=O)O [β-alanine] | -0.208
3 | O=C(O)C(=O)c1ccccc1 [phenylglyoxylate] | -0.114
4 | O=C(O)CS(=O)(=O)O [sulfonatoacetate] | -0.165
5 | CC(=O)C(C)O (stereo not drawn) [acetoin] | -0.169
6 | N[C@@H](Cc1ccc(O)cc1)C(=O)O [L-tyrosine] | 0.392
7 | O=c1[nH]c(=O)c2nc[nH]c2[nH]1 [xanthine] | -0.198
8 | OC1OC[C@H](O)[C@H](O)[C@H]1O (mixture of isomers) [L-arabinose] | -0.0772
9 | O=C(O)C(O)C(O)C(=O)O (stereo not drawn) [tartrate] | 0.0285
10 | O=C(O)c1ccccc1O [salicylate] | -0.391
11 | C=C(CC(=O)O)C(=O)O [itaconate] | -0.0579
12 | O=C(O)C1CCCCC1 [cyclohexane-1-carboxylate] | -0.211
13 | O=CO [formate] | -0.0432
14 | N[C@@H](Cc1ccccc1)C(=O)O [L-phenylalanine] | -0.267
15 | O=C(O)CCO [3-hydroxypropanoate] | -0.224
16 | Nc1ccccc1C(=O)C[C@H](N)C(=O)O [L-kynurenine] | -0.136
17 | C=CC(=O)O [acrylate] | -0.175

system: PhgR/P_H16_RS05530 phenylglyoxylate biosensor (pEH155); experiment: as above; conditions: inducer concentration 5 mM; 6 h; Cupriavidus necator H16; minimal medium + 0.4% gluconate
Experimental: as §1

Row | SMILES | relative induction of RFP reporter [%]
18 | NCCC(=O)O [β-alanine] | -0.344
19 | O=C(O)CS(=O)(=O)O [sulfonatoacetate] | -0.406
20 | CC(=O)C(C)O (stereo not drawn) [acetoin] | -0.461
21 | N[C@@H](Cc1ccc(O)cc1)C(=O)O [L-tyrosine] | -0.239
22 | O=c1[nH]c(=O)c2nc[nH]c2[nH]1 [xanthine] | -0.06
23 | OC1OC[C@H](O)[C@H](O)[C@H]1O (mixture of isomers) [L-arabinose] | -0.169
24 | O=C(O)C(O)C(O)C(=O)O (stereo not drawn) [tartrate] | -0.242
25 | O=C(O)c1ccccc1 [benzoate] | -0.295
26 | O=C(O)c1ccccc1O [salicylate] | -0.369
27 | C=C(CC(=O)O)C(=O)O [itaconate] | -0.453
28 | O=C(O)C1CCCCC1 [cyclohexane-1-carboxylate] | -0.472
29 | O=C(O)c1ccc(O)c(O)c1 [3,4-dihydroxybenzoate] | -0.535
30 | O=CO [formate] | -0.511
31 | N[C@@H](Cc1ccccc1)C(=O)O [L-phenylalanine] | -0.485
32 | O=C(O)CCO [3-hydroxypropanoate] | -0.286
33 | Nc1ccccc1C(=O)C[C@H](N)C(=O)O [L-kynurenine] | -0.296
34 | C=CC(=O)O [acrylate] | -0.587

system: SauR/P_H16_RS13695 sulfonatoacetate biosensor (pEH157); experiment: as above; conditions: inducer concentration 5 mM; 6 h; Cupriavidus necator H16; minimal medium + 0.4% gluconate
Experimental: as §1

Row | SMILES | relative induction of RFP reporter [%]
35 | NCCC(=O)O [β-alanine] | -0.0116
36 | O=C(O)C(=O)c1ccccc1 [phenylglyoxylate] | 0.0193
37 | CC(=O)C(C)O (stereo not drawn) [acetoin] | -0.0229
38 | N[C@@H](Cc1ccc(O)cc1)C(=O)O [L-tyrosine] | 0.00275
39 | O=c1[nH]c(=O)c2nc[nH]c2[nH]1 [xanthine] | 0.0306
40 | OC1OC[C@H](O)[C@H](O)[C@H]1O (mixture of isomers) [L-arabinose] | -0.00743
41 | O=C(O)C(O)C(O)C(=O)O (stereo not drawn) [tartrate] | 0.033
42 | O=C(O)c1ccccc1 [benzoate] | -0.0427
43 | O=C(O)c1ccccc1O [salicylate] | 0.0177
44 | C=C(CC(=O)O)C(=O)O [itaconate] | 0.0423
45 | O=C(O)C1CCCCC1 [cyclohexane-1-carboxylate] | 0.0396
46 | O=C(O)c1ccc(O)c(O)c1 [3,4-dihydroxybenzoate] | 0.0892
47 | O=CO [formate] | 0.0555
48 | N[C@@H](Cc1ccccc1)C(=O)O [L-phenylalanine] | -0.0265
49 | O=C(O)CCO [3-hydroxypropanoate] | -0.00696
50 | Nc1ccccc1C(=O)C[C@H](N)C(=O)O [L-kynurenine] | 0.00419
51 | C=CC(=O)O [acrylate] | 0.114

system: TtdR/P_H16_RS10665 tartrate biosensor (pEH083); experiment: as above; conditions: inducer concentration 5 mM; 6 h; Cupriavidus necator H16; minimal medium + 0.4% gluconate
Experimental: as §1

Row | SMILES | relative induction of RFP reporter [%]
52 | NCCC(=O)O [β-alanine] | 0.268
53 | O=C(O)C(=O)c1ccccc1 [phenylglyoxylate] | -0.379
54 | O=C(O)CS(=O)(=O)O [sulfonatoacetate] | 0.749
55 | CC(=O)C(C)O (stereo not drawn) [acetoin] | 0.102
56 | N[C@@H](Cc1ccc(O)cc1)C(=O)O [L-tyrosine] | 1.67
57 | O=c1[nH]c(=O)c2nc[nH]c2[nH]1 [xanthine] | 0.737
58 | OC1OC[C@H](O)[C@H](O)[C@H]1O (mixture of isomers) [L-arabinose] | -0.392
59 | O=C(O)c1ccccc1 [benzoate] | -0.474
60 | O=C(O)c1ccccc1O [salicylate] | -0.317
61 | C=C(CC(=O)O)C(=O)O [itaconate] | -0.0311
62 | O=C(O)C1CCCCC1 [cyclohexane-1-carboxylate] | 2.19
63 | O=C(O)c1ccc(O)c(O)c1 [3,4-dihydroxybenzoate] | -0.148
64 | O=CO [formate] | 0.287
65 | N[C@@H](Cc1ccccc1)C(=O)O [L-phenylalanine] | 0.153
66 | O=C(O)CCO [3-hydroxypropanoate] | -0.346
67 | Nc1ccccc1C(=O)C[C@H](N)C(=O)O [L-kynurenine] | -0.312
68 | C=CC(=O)O [acrylate] | -0.0524
